The list is not random: actives were taken first. Their share in the collection is about 3.5%.
3CLpro inhibitor: SARS-CoV 3CLpro protease inhibition | recombinant SARS-CoV 3CLpro, quenched FRET peptide cleavage | inhibition, % at 6 µM | 290,000 compounds, 0.14% hits; in the data active = inhibition above about 12%
BoNT-A LC inh2: BoNT A light chain protease inhibition; 360,000 compounds, 0.17% hits; inhibition, % at 10 µM; multiplex microsphere protease substrate cleavage, flow cytometry; also: plate controls were buffer without enzyme for full effect and enzyme alone for no effect
Anthrax LF prot: blocks Bacillus anthracis lethal factor protease; 360,000 compounds, 0.12% hits; inhibition, % at 10 µM; AID 588501; P15917; multiplex microsphere protease cleavage assay, LF; also: plate controls were buffer without enzyme for full effect and enzyme alone for no effect
BoNT-F LC inh: inhibitors of Botulinum neurotoxin F light chain protease | 360,000 compounds, 0.22% hits | inhibition, % at 10 µM | AID 588497 | Multiplex microsphere protease cleavage assay, flow cytometry; in the data active = inhibition above about 35%, passing the limit was not always enough; inconclusive = no clear call, values can overlap the other calls; also: plate controls were buffer without enzyme for full effect and enzyme alone for no effect
Bead autofluor: counter-screen for toxin protease inhibitors: compound fluorescence; compound autofluorescence counterscreen, microsphere flow cytometry; hits give high values; fluorescence intensity (test concentration not listed); 360,000 compounds, 3.1% hits; in the data active = fluorescence intensity above about 16000; inconclusive = no clear call, values can overlap the other calls
BoNT-A LC CP1: BoNT/A light chain protease inhibition; shares compounds with BoNT-F LC inh; 720 compounds, 3% hits; inhibition, % at 10 µM; multiplex microsphere protease assay, flow cytometry; in the data active = inhibition above about 32%
BoNT-F LC CP1: blocks botulinum neurotoxin F light chain protease. 720 tested, under 10 active. multiplex microsphere protease cleavage assay, flow cytometry. shares compounds with BoNT-F LC inh. inhibition, % at 10 µM; call rule not given here
LF protease CP1: Bacillus anthracis lethal factor protease inhibition; shares compounds with BoNT-F LC inh; multiplex microsphere protease cleavage assay, LF; inhibition, % at 10 µM; 720 tested, under 10 active; call rule not given here
The depositor's hits bear a star. Rule as the data show it, unless noted: active = inhibition above about 30%; inconclusive = no clear call, values can overlap the other calls; inactive = below that.

COc1ccc(CCN2C(=O)C3C4C=CC(C5CC45)C3C2=O)cc1OC (centres undefined) was read as 3CLpro inhibitor 3, BoNT-A LC inh2 0, Anthrax LF prot 2, BoNT-F LC inh 4 and Bead autofluor 4674.
`COP(=O)(OC)C(NC(=O)C(C)(C)C)=C(Cl)Cl` gave 3CLpro inhibitor -1, BoNT-A LC inh2 0, Anthrax LF prot 3, BoNT-F LC inh 1 and Bead autofluor 9697.
Screening CCOC(=O)C1=NNC(C(=O)c2ccc(C)cc2)C1c1ccc(OC)cc1 (centres undefined) returned 3CLpro inhibitor 0, BoNT-A LC inh2 2, Anthrax LF prot 5, BoNT-F LC inh 5 and Bead autofluor 4059.
Cn1c(SCC(=O)N2CCN(S(=O)(=O)c3ccc(Cl)cc3)CC2)nc2ccccc21 was read as 3CLpro inhibitor 6, BoNT-A LC inh2 -1, Anthrax LF prot 14, BoNT-F LC inh -13 and Bead autofluor 10265.
For Cc1onc(-c2ccccc2)c1C(=O)N1CCCN2C(=O)c3ccccc3C21 (centres undefined) the results were 3CLpro inhibitor 2, BoNT-A LC inh2 0, Anthrax LF prot -3, BoNT-F LC inh 1, Bead autofluor 5529, BoNT-A LC CP1 1, BoNT-F LC CP1 -1 and LF protease CP1 2.
`Cc1ccc(-c2nc3cc(Br)cnc3nc2-c2ccc(C)cc2)cc1` gave 3CLpro inhibitor 0, BoNT-A LC inh2 46*, Anthrax LF prot 22, BoNT-F LC inh 7, Bead autofluor 4410, BoNT-A LC CP1 24, BoNT-F LC CP1 11 and LF protease CP1 13.
CCOc1ccc(NC(=O)c2ccc(Cl)c(NC(=O)c3ccco3)c2)cc1 was read as 3CLpro inhibitor 0, BoNT-A LC inh2 1, Anthrax LF prot 14, BoNT-F LC inh 38*, Bead autofluor 3511, BoNT-A LC CP1 -2, BoNT-F LC CP1 -6 and LF protease CP1 -3.
For S=c1nc(Cc2ccccc2)[nH]c2ccccc12 the results were 3CLpro inhibitor -2, BoNT-A LC inh2 -12, Anthrax LF prot -8, BoNT-F LC inh 51*, Bead autofluor 15764, BoNT-A LC CP1 -1, BoNT-F LC CP1 -5 and LF protease CP1 -1.
CCC(=NCCN1CCOCC1)c1c(O)n(C2CCCCC2)c(=O)[nH]c1=O was read as 3CLpro inhibitor 2, BoNT-A LC inh2 1, Anthrax LF prot -2, BoNT-F LC inh 9 and Bead autofluor 5537.
Screening CCc1ccc2c(c1)C(c1ccc(N3CCOCC3)cc1)=NNC(c1ccncc1)=N2 returned 3CLpro inhibitor 1, BoNT-A LC inh2 -1, Anthrax LF prot 3, BoNT-F LC inh -5 and Bead autofluor 4664.
O=C(Oc1c(-c2ccccc2)c(=O)n2c3c(cccc13)CC2)c1ccc(F)cc1 was read as 3CLpro inhibitor 5, BoNT-A LC inh2 inconclusive, Anthrax LF prot 37*, BoNT-F LC inh inconclusive, Bead autofluor 4267, BoNT-A LC CP1 2, BoNT-F LC CP1 2 and LF protease CP1 2.
`COc1ccc(CCCc2nnc(SCC(=O)Nc3nc(C)cs3)n2C)cc1` gave 3CLpro inhibitor -9, BoNT-A LC inh2 inconclusive, Anthrax LF prot -17, BoNT-F LC inh 35*, Bead autofluor 11415, BoNT-A LC CP1 0, BoNT-F LC CP1 -6 and LF protease CP1 -1.
`CCn1ccnc1C(O)c1cccc2ccccc12` (centres undefined) gave 3CLpro inhibitor 5, BoNT-A LC inh2 0, Anthrax LF prot 11, BoNT-F LC inh inconclusive and Bead autofluor 3884.
`Cc1cc(C(=O)Nc2ccccc2C#N)n(-c2ccccc2)n1` gave 3CLpro inhibitor -2, BoNT-A LC inh2 -1, Anthrax LF prot -10, BoNT-F LC inh -5 and Bead autofluor 6259.
CCOC(=O)c1c(NC(=O)Nc2ccc(Cl)cc2)sc(C)c1C was read as 3CLpro inhibitor -2, BoNT-A LC inh2 -30, Anthrax LF prot 41*, BoNT-F LC inh inactive, Bead autofluor 27117*, BoNT-A LC CP1 -1, BoNT-F LC CP1 1 and LF protease CP1 -6.
Cc1nn(-c2ccc(N3CCOCC3)nn2)c(C)c1CCC(=O)NCc1ccccc1F was read as 3CLpro inhibitor -1, BoNT-A LC inh2 -1, Anthrax LF prot -2, BoNT-F LC inh -1 and Bead autofluor 5682.
`CCN(CC(=O)Nc1ccc2c(c1)OCCO2)C(=O)CSCC(=O)Nc1ccc(C)cc1` gave BoNT-A LC inh2 3, Anthrax LF prot 1, BoNT-F LC inh -4 and Bead autofluor 4894.
For O=C(Nc1c[nH]c(=O)[nH]c1=O)c1cc([N+](=O)[O-])cc([N+](=O)[O-])c1 the results were 3CLpro inhibitor 1, BoNT-A LC inh2 -5, Anthrax LF prot 7, BoNT-F LC inh 135*, Bead autofluor 4035, BoNT-A LC CP1 1, BoNT-F LC CP1 76* and LF protease CP1 1.
`Cc1nn(Cc2ccc([N+](=O)[O-])cc2)c(=O)n1N(C)c1ncc(C(F)(F)F)cc1Cl` gave 3CLpro inhibitor 0, BoNT-A LC inh2 0, Anthrax LF prot -4, BoNT-F LC inh 38*, Bead autofluor 4593, BoNT-A LC CP1 1, BoNT-F LC CP1 3 and LF protease CP1 0.
Cc1ccccc1C(=O)NCCSc1ccccc1 was read as 3CLpro inhibitor -4, BoNT-A LC inh2 0, Anthrax LF prot -1, BoNT-F LC inh -17 and Bead autofluor 2093.
CC(=O)c1sc2nc(-c3cccs3)ccc2c1N was read as 3CLpro inhibitor 1, BoNT-A LC inh2 34*, Anthrax LF prot 8, BoNT-F LC inh 17, Bead autofluor 7582, BoNT-A LC CP1 24, BoNT-F LC CP1 2 and LF protease CP1 11.
Cc1ccc(NC(=O)CCCCCC2NC(=O)NC2C)cc1 (centres undefined) was read as 3CLpro inhibitor 1, BoNT-A LC inh2 10, Anthrax LF prot 0, BoNT-F LC inh 71*, Bead autofluor 3319, BoNT-A LC CP1 5, BoNT-F LC CP1 0 and LF protease CP1 -8.
For CC1(C(=O)O)CCC(C(=O)Nc2ccccc2)C1(C)C (centres undefined) the results were 3CLpro inhibitor 0, BoNT-A LC inh2 0, Anthrax LF prot -10, BoNT-F LC inh -2 and Bead autofluor 4253.
`CCSc1nnc(SCC(=O)NC2CCCCC2)s1` gave BoNT-A LC inh2 1, Anthrax LF prot 1, BoNT-F LC inh 0 and Bead autofluor 3797.
For COc1cccc(C(=O)NCCn2ccc3ccccc32)c1 the results were 3CLpro inhibitor -5, BoNT-A LC inh2 4, Anthrax LF prot 4, BoNT-F LC inh 3, Bead autofluor 5004, BoNT-A LC CP1 1, BoNT-F LC CP1 -2 and LF protease CP1 3.
For C=CCOc1c(Br)cc(CNCCCN2CCOCC2)cc1OC the results were 3CLpro inhibitor 5, BoNT-A LC inh2 0, Anthrax LF prot 45*, BoNT-F LC inh -3, Bead autofluor 2985, BoNT-A LC CP1 0, BoNT-F LC CP1 -6 and LF protease CP1 -1.
CN(C)S(=O)(=O)c1ccc2nc(NC(=O)c3cccnc3)sc2c1 was read as 3CLpro inhibitor -1, BoNT-A LC inh2 0, Anthrax LF prot 0, BoNT-F LC inh 5 and Bead autofluor 3854.

Screens as filed in PubChem.
